# Screening data: PubChem BioAssay, National Center for Advancing Translational Sciences (NCATS)
# Pol iota inh: qHTS for Inhibitors of Polymerase Iota; DNA polymerase iota (Homo sapiens), Q9UNA4; Pol iota fluorescent replication assay, 10 min; Potency, µM (series often up to 115 µM), hits mostly inhibitors; 390,000 tested, 1% active
#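 Pol iota at 10 nM preincubated 15 min with compounds at room temperature; reaction started with fluorescent substrate, 50 nM final. Fluorescence read kinetically at 0 and 10 min; buffer-only wells as negative control.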
# WRN helicase inh: qHTS for Inhibitors of WRN Helicase | 360,000 tested, 0.46% active | Potency, µM (doses to about 114 µM), usual class: inhibitors | WRN helicase unwinding, fluorescent forked duplex, kinetic | Bifunctional 3'-5' exonuclease/ATP-dependent helicase WRN (Homo sapiens), Q14191 | AID 651768, 2012; note: nearly all actives have a fitted effect of over 55% in size
#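 Kinetic fluorescence helicase assay: unwinding of a quenched forked DNA duplex (100 nM final) with 2 mM ATP final raises red fluorescence (525/598 nm). Compounds sat 15 min at room temperature with 20 nM WRN beforehand.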
# Pol eta inh: qHTS for Inhibitors of Polymerase Eta; DNA polymerase eta (Homo sapiens), Q9Y253; AID 588591, 2011; 390,000 tested, 1.2% active; recombinant Pol eta, fluorescent DNA replication assay; Potency, µM (top dose mostly 114 µM), usual class: inhibitors
#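 Pol eta at 10 nM preincubated with compounds 15 min at room temperature; reaction started with fluorescent substrate (50 nM final) and read kinetically at 0 and 10 min.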
# Pol beta inh: qHTS Assay for Inhibitors of DNA Polymerase Beta; 340,000 tested, 1.3% active; Potency, µM (highest dose often 114 µM), usual class: inhibitors; Pol beta primer extension/strand displacement, fluorescence kinetic; P06746; AID 485314, 2010
#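 Reaction started by 50 nM substrate onto compound-treated Pol beta (10 nM, 15 min preincubation, room temperature); plates read at 0 min and 10 min. Normalized concentration-effect data fitted by four-parameter Hill equation.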
# FEN1 inh-1: qHTS Assay for the Inhibitors of Human Flap endonuclease 1 (FEN1). P39748. Recombinant FEN1 flap cleavage, fluorescence, 15 min. Potency, µM (doses to about 114 µM), hits mostly inhibitors. 390,000 tested, 0.35% active; note: nearly all actives have a fitted effect of over 65% in size
#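 Concentration–response screening of FEN1 (10 nM): 15 min compound preincubation at room temperature, reaction started with 50 nM substrate and read at 0 and 15 min. Corrected, normalized data were fitted by a four-parameter Hill equation.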
# Pol kappa inh: qHTS for Inhibitors of Polymerase Kappa; Potency, µM (highest dose often 107 µM), usual class: inhibitors; purified Pol kappa, fluorescent DNA synthesis assay, 10 min; DNA polymerase kappa (Homo sapiens), Q9UBT6; 400,000 tested, 0.53% active
# Target sequence (Q9UBT6 whole entry, looked up): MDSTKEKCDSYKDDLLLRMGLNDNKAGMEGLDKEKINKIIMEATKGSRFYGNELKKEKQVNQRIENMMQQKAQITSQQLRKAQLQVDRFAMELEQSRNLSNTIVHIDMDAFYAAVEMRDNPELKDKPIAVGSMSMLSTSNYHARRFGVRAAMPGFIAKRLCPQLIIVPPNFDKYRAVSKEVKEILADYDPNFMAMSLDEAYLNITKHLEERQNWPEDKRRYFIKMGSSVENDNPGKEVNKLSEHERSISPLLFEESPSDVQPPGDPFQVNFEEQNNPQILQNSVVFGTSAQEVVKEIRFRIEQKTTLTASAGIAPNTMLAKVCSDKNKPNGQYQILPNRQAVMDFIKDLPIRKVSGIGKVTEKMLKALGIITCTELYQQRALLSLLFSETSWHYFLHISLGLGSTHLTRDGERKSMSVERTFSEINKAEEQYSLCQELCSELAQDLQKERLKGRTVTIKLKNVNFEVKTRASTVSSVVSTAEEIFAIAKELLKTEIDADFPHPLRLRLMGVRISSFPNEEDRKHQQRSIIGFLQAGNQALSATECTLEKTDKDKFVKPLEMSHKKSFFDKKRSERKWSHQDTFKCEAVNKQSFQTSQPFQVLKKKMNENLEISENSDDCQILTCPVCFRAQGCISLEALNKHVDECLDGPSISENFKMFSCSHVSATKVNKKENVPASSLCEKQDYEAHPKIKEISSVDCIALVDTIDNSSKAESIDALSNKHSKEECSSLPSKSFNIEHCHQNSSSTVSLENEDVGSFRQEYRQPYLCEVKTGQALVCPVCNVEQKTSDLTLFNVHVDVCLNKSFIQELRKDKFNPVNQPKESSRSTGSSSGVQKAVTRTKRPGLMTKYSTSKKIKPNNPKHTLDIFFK
#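 10 nM Pol kappa was preincubated with compounds for 15 min at room temperature. Reaction started with 50 nM (final) substrate. Fluorescence read kinetically at 0 and 10 min.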
# FEN1 inh-2: qHTS Assay for the Inhibitors of FEN1: Confirmatory Assay for Cherry-picked Compounds; shares compounds with FEN1 inh-1; FEN1 flap cleavage, TAMRA/BHQ2 fluorogenic DNA substrate; AID 720498, 2013; 880 tested, 79% active; Potency, µM, actives largely listed as inhibitors; note: nearly all actives have a fitted effect of over 60% in size
# Numbers stand for hits; 0 = inactive; ? = inconclusive; - = no result shown; [ ] = another dose, or the depositor's remark. In the library only some 2.4% were active in any assay of this set; here they are far more common. Calls come from the whole dose curve; as a rule, active = well fitted curve in the direction sought with a large enough effect; inconclusive = small, poorly fitted or top-dose-only effect, or another doubt; inactive = no such curve, though single readings can be large; an effect the other way counts as inactive or inconclusive.
SMILES,Pol iota inh,WRN helicase inh,Pol eta inh,Pol beta inh,FEN1 inh-1,Pol kappa inh,FEN1 inh-2
O=C(COC(=O)c1ccc([N+](=O)[O-])o1)Nc1ccc2c(c1)OCO2,0,0,?,-,?,0,19
Cc1ccc(N2CC(C(=O)OCC(=O)Nc3cccc(Cl)c3C)CC2=O)cc1 (stereo not drawn),0,0,0,-,0,0,-
COc1ccc(Nc2nc(N3CCCC3)c3ccccc3n2)cc1,?,?,0,35µM,?,0,34
COc1ccc(-c2csc(/C(C#N)=C\c3ccc(O)c([N+](=O)[O-])c3)n2)cc1OC,0,?,0,0,0,0,-
O=C1Nc2ccccc2C1C(C[N+](=O)[O-])c1ccccn1 (stereo not drawn),0,0[11.6 µM],0,0,?,0,9.5
O=C(O)c1cccc(S(=O)(=O)Nc2ccc([N+](=O)[O-])cc2O)c1,?,0,0,0,0,?,-
NC(N)=N/N=C/c1ccccc1,0,0,0,0,0,0,-
COc1cc(/C=C2/SC(=S)N(c3c(C)n(C)n(-c4ccccc4)c3=O)C2=O)ccc1O,28µM,?,?,28µM,?,0,?
Cc1ccsc1/C=N/NC(=O)C(N)=O,0,0,0,0,16µM,0,?
CCCC(=O)N(Cc1cc(=O)[nH]c2ccccc12)c1cccc(C)c1,0,0,0,0,0,0,-
Nc1nccnc1C(=O)OCC(=O)Nc1ccc2[nH]c(=O)[nH]c2c1,20µM,?,22µM,-,?,?,?
O=C(CSc1ncnc2c1oc1ccccc12)Nc1nccs1,0,0,0,0,0,0,-
O=C1c2ccccc2CC[C@H]1CNCCc1ccc(O)cc1,-,-,-,-,-,0[19.4 µM],-
O=C(NCCCN1CCCC1)c1cc2c(Cl)nc3ccccc3c2s1,0,0,0,0,40µM,0,38
CCc1cc2ccc(OC)cc2nc1SCC(=O)N1CCN(C(=O)c2ccco2)CC1,0,0,0,0,0,0,-
COc1cccc(-c2nc(N3CCN(C)CC3)c3ccccc3n2)c1O,?,0[11.6 µM],0,0,50µM,0,38
O=C(COc1ccc(Cl)cc1Cl)NC(=S)Nc1ccccc1C(=O)O,-,-,-,0,-,-,-
CCN1/C(=C/c2ccc3cc(C)ccc3[n+]2CC)Sc2ccccc21,?,?,?,?,?,0,19
C=C1CCN(C(CC(C)C)C(=O)NN2CCOCC2)S(=O)(=O)c2ccccc21 (stereo not drawn),0,-,-,-,0,0,-
CC(CNC(=O)C1CCN(C(=O)N2CCOc3ccc(Cl)cc32)CC1)c1ccccc1 (stereo not drawn),0,-,0,0,0,0,-
COc1ccc(Nc2c3ccccc3nc3ccccc23)cc1,?,?,0,?,?,0,30
NCCCCCCC(O)(P(=O)(O)O)P(=O)(O)O,-,-,-,-,-,0,-
Cn1cc(-c2cc3n(n2)CCC(=O)N3CCCC(=O)NCc2ccc(Cl)cc2)c2ccccc21,0,-,0,0,0,0,-
Cc1sc2ccccc2[n+]1Cc1ccccc1,0,-,-,-,0,0,-
CN(C)CCNc1ncnc2ccc(-c3ccc4c(c3)OCO4)cc12,-,-,-,-,-,-,30
ICC[n+]1csc2ccccc21,0,-,-,-,0,0,-
COc1ccc2c3c(c(=O)oc2c1)C1O[C@](c2ccsc2)(Cc2ccccc21)O3,-,-,-,0[22.9 µM],-,-,-
COCCn1c(C)cc(O)c(C(c2ccccc2)N2CCC(C)CC2)c1=O (stereo not drawn),0,-,0,0,0,0,-
